Calls of active or inactive are those of the source. No rule for the calls is given here.
The compounds below were run against fMet-Leu-Phe receptor (Homo sapiens) (UniProt P21462) (assay: FPR1 fluorescent ligand binding inhibitors, SAR follow-up, selectivity assay for FPRL1 ligand SAR project, cell-based, single concentration (AID 763)). Settings: FPR1-expressing cells, active compounds read high; at 5.4 µM unless noted.
Chain of fMet-Leu-Phe receptor (Homo sapiens) (P21462 whole entry, looked up): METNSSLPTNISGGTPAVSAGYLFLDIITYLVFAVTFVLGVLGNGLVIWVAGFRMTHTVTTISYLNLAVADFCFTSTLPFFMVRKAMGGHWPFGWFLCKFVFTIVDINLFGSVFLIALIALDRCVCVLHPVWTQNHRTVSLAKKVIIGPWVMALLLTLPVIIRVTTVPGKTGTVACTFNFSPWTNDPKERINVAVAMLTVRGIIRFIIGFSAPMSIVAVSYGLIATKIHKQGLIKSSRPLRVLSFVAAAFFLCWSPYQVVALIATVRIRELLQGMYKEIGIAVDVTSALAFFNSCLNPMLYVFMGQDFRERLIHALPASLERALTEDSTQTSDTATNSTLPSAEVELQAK

inhibition, inactive:
COc1ccc(-c2cn3cccnc3n2)cc1NC(=O)C1CCCCC1 3.2% [at 6.3 µM]
COc1cccc(-c2cc(C(F)(F)F)nc(N3CCN(Cc4ccccc4)CC3)n2)c1 -16.6% [at 5.2 µM]
Cc1ccccc1N1CCN(c2nc(-c3ccccc3)c3cc(Br)ccc3n2)CC1 3.5% [at 4.8 µM]
O=C(O)/C=C\C(=O)N1CCN(c2nc(-c3ccccc3)c3cc(Br)ccc3n2)CC1 -5.7% [at 4.8 µM]
COc1ccc(-c2cn3cccnc3n2)cc1NC(=O)c1cccc(OC)c1OC -0.2% [at 5.5 µM]
CCN1CCN(c2nc(-c3cccc(Cl)c3)c3c(n2)-c2ccccc2OC3)CC1 -9.4% [at 5.5 µM]
Cc1ccc(-c2cc(C(F)F)nc(N3CCN(c4cccc(Cl)c4)CC3)n2)cc1 2.7%
CCN1CCN(c2nc(-c3ccc(Cl)cc3)cc(C(F)(F)F)n2)CC1 -3.5% [at 6 µM]

— PubChem BioAssay AID763 (NMMLSC, 2007)
